Results from PubChem BioAssay (NCI).
Compounds without any hit were thinned out: in the full panel of roughly 83,000, 20% have a hit.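 A percent growth of 40 corresponds to 60% growth inhibition; 0 means no net growth; -100 means all cells died. Active threshold: below 10.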 Unmarked numbers belong to inactive results. Activity calls are given as the source filed them.

Legend:
Test in all cases: NCI-60 one-dose screen, 48 h (100 = growth as untreated, 0 = no growth, -100 = all killed)
NCI-H23 lung = details: 10 µM unless noted
NCI-H226 lung = details: 10 µM unless noted
NCI-H322M lung = details: 10 µM unless noted
NCI-H460 lung = details: 10 µM unless noted
HOP-92 NSCLC = details: 10 µM
NCI-H522 lung = details: 10 µM
A549/ATCC NSCLC = details: 10 µM unless noted
786-0 renal = details: 10 µM unless noted
COLO 205 colon = details: 10 µM unless noted

Row | Structure (SMILES) | growth (NCI-H23 lung) | growth (NCI-H226 lung) | growth (NCI-H322M lung) | growth (NCI-H460 lung) | growth (HOP-92 NSCLC) | growth (NCI-H522 lung) | growth (A549/ATCC NSCLC) | growth (786-0 renal) | growth (COLO 205 colon)
1 | CC1=C(C)C(=O)C(C(C)C2=C(C)C(=O)C(C)=C(C)C2=O)=C(C)C1=O | 84.6% | 124% | 111% | 95.9% | 114% | 91.2% | 102% | 88.1% | 104%
2 | CCCCCCCCCCCCCCCC[n+]1cccc(C#N)c1 | 76.8% | 80.2% | 82.8% | 71.6% | 48.7% | 54.7% | 87.7% | 70.3% | 31.9%
3 | C[C@H]1C[C@@H](n2cnc3c(N)nccc32)[C@H](O)[C@@H]1O | 128% | 105% | 110% | 80.8% | 83.3% | 151% | 98.6% | 95.6% | 109%
4 | Cc1nc(N)sc1C(=O)NCCO | 106% | 97.2% | 127% | 115% | -17.9% (active) | 34.5% | 111% | 129% | 126%
5 | Cc1c(CN(C)C)cc(C(C)C)cc1C(C)C | 102% | 93.5% | 129% | 111% | 129% | 85% | 101% | 103% | 131%
6 | COc1ccc(CN2C(=O)/C(=C\C(=O)c3ccc(OCCN4CCCCC4)cc3)c3ccccc32)cc1 | 74.5% | 89.6% | 91.4% | 94.7% | 39% | 26% | 96.4% | 37.4% | 76.7%
7 | CCc1c(C)c2ccc(OCC(=O)N=Nc3c(O)[nH]c4ccccc34)c(C)c2oc1=O | 5.58% (active) | 12.4% | -14.2% (active) | -46.7% (active) | 29.7% | -9.85% (active) | 30.2% | -22.9% (active) | 31.4%
8 | COC(=O)c1ccc2[nH]c(O)c(C(=Nc3ccc(N(C)C(=O)CN4CCN(C)CC4)cc3)c3ccc(N)cc3)c2c1 | 70% | 56.5% | 77.4% | 105% | 78.3% | 75.5% | 111% | 63.9% | 41.4%
9 | CCCCCCCCC/C(=N\NC(=O)c1ccncc1)c1ccc(O)c(O)c1O | 21.8% | 34.4% | 36.1% | 4.14% (active) | 46.6% | 36% | 13.5% | 11.1% | 27.6%
10 | CCCCCCCCCCCCc1ccc([N+](CC)(CC)CC)cc1 | 17.6% | 59.3% | 88.5% | 44% | 40.9% | 33.8% | 61.1% | 65.6% | 20.3%
11 | Oc1ccc(CN(Cc2ccc(C(F)(F)F)cc2)Cc2ccc(O)c3ncccc23)c2cccnc12 | 17.4% | 18.3% | 31.5% | 1.74% (active) | -3.41% (active) | 3.25% (active) | 1.19% (active) | 11.4% | 19.6%
12 | CC1(c2ccc(Br)cc2)NC(=O)NC1=O (stereo not given) | 105% | 110% | 103% | 104% | 89.6% | 102% | 93.3% | 96% | 113%
13 | COc1cc(N)c2nccc(C)c2c1OC | 115% | 101% | 106% | 112% | 81.7% | 133% | 117% | 103% | 116%
14 | CC(=O)Nc1nc(C)c(C(=O)N/N=C/c2cccs2)s1 | 103% | 86.9% | 111% | 102% | 42.6% | 94.8% | 101% | 94.3% | 101%
15 | Cc1nc2c(nnn2-c2ccccc2)c2nc(-c3ccc(Cl)cc3)oc(=O)c12 | 116% | 92.8% | 103% | 115% | 117% | 99.7% | 111% | 105% | 120%
16 | O=C(N/N=C/c1cc(Cl)ccc1O)C(=O)N/N=C/c1cc(Cl)ccc1O | 80% | 74.9% | 61.6% | 34.8% | 51.9% | 62.7% | 52.6% | 65.2% | 75.2%
17 | NC(=O)CC(NC(=O)COc1ccc(Cl)cc1Cl)C(=O)O (stereo not given) | 101% | 102% | 102% | 104% | 96.4% | 98% | 106% | 108% | 106%
18 | CC1(C)C(O)NC(Cl)=C(C#N)C1(C#N)C#N (stereo not given) | 92.2% | 135% | 130% | 113% | 141% | 91.5% | 103% | 95.6% | 118%
19 | O=C(/C=C1\C(=O)N(Cc2ccc([N+](=O)[O-])cc2)c2ccccc21)c1ccc(OCCN2CCCCC2)cc1 | -10.4% (active) | -41.1% (active) | 49.2% | 39% | -74.5% (active) | -75% (active) | 48.2% | -88.1% (active) | -49.5% (active)
20 | CCOC(=O)CCCCCCCCC(=O)OCC | 96.3% | 103% | 97.6% | 108% | 98.6% | 105% | 107% | 106% | 108%
21 | CCCC(C)c1cc(Cc2cc(Cl)cc(Cl)c2O)c(O)c(Cc2cc(Cl)cc(Cl)c2O)c1 (stereo not given) | -6.96% (active) | -4.21% (active) | 9.16% (active) | 3.71% (active) | -19.2% (active) | 4.06% (active) | 15% | 6.89% (active) | 23.9%
22 | O=C(/C=C1\C(=O)N(Cc2ccc([N+](=O)[O-])cc2)c2ccccc21)c1ccc(OCCN2CCCC2)cc1 | 69.2% | 78.5% | 66.2% | 91.4% | 46.2% | 38.5% | 93.4% | 69.7% | 81%
23 | C=C(NC(=O)[C@H](C(C)C)N(C)c1cccc2[nH]ccc12)C(=O)OC | 99.8% | 97.5% | 100% | 103% | 99.5% | 87.3% | 96.5% | 95.9% | 132%
24 | COC(=O)C(C)[C@H]1CC[C@@H]2[C@]1(C)CC=C1[C@]23C=C[C@]2(C[C@@H](OC(C)=O)CC[C@]12C)C(C(=O)OC)C3C(=O)OC (stereo not given in full) | 92.3% | 89.8% | 102% | 101% | 83.5% | 96.8% | 91.5% | 105% | 98.8%
25 | O=C(/C=C/c1cccc(O)c1)c1cccc(-n2cc(-c3ccc(Cl)cc3)[nH]c2=O)c1 | -19.5% (active) | -48.7% (active) | -0.035% (active) | -4.62% (active) | -35.6% (active) | -48.6% (active) | 28.3% | -74.7% (active) | 42.1%
26 | CC(=O)Nc1nc(C)c(C(=O)N/N=C/N2CCOCC2)s1 | 106% | 99.8% | 115% | 113% | 48.4% | 25.3% | 111% | 77.1% | 127%
27 | COc1ccc(Cn2cc3c(c2-c2ccccc2)CCc2cnoc2-3)cc1OC | 26.3% | 57.3% | 44.8% | 7.98% (active) | 61.1% | 35.1% | 41.3% | 39.7% | 8.16% (active)
28 | FC(F)(F)c1cccc(-c2[nH]ncc2-c2nnnn2-c2ccccc2)c1 | 73.9% | 76.2% | 57.7% | 21.8% | 34.2% | 23% | 41.8% | 58.2% | 36%
29 | COC(=O)c1ccc2[nH]c(O)c(C(=Nc3ccc(N(C)C(=O)CN4CCN(C)CC4)cc3)c3ccc([N+](=O)[O-])cc3)c2c1 | 57.3% | 55.8% | 41.9% | 48.5% | 63.6% | 34.3% | 72.8% | 33.1% | 43.8%
30 | c1cc(C2CCCCC2)ccc1OCCCCCCN1CCNCC1 | 42.3% | 81.9% | 82% | -7.36% (active) | 6.55% (active) | 77.7% | 36.5% | 58.3% | -52.2% (active)
